The results in this text go back to PubChem BioAssay (NCATS).

Where “and” joins values, the source holds several entries; their conditions need not be identical. Identical values can stand only once. Inconclusive results are not listed. Values without a mark were called inactive. Calls of active or inactive are those of the source. Calls come from the whole dose curve; as a rule, active = well fitted cell-killing curve with a large enough effect; inconclusive = small, poorly fitted or top-dose-only effect, or effect the other way; inactive = no such curve, though single readings can be large or run the other way.
Potency is the fitted concentration of half-maximal effect.

A short description of this experiment: Viability qHTS for spleen associated tyrosine kinase inhibitor (SYKi) drug resistant MV4-11 cells (AID 1963824). Note: nearly all actives have a fitted effect of over 35% in size. The conditions noted are these: SYKi-resistant MV4-11 viability, CellTiter-Glo, 72 h; series mostly up to 45 µM; viability, % of control: at the top concentration. The method in brief: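 SYK inhibitor-resistant MV4-11 AML cells, 500 per well, added to predispensed compounds and incubated 72 hr at 37 C, 5% CO2. Viability measured by CellTiter-Glo luminescence after 10 min at room temperature.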
For `CC/C(=C(/CC)c1ccc(O)cc1)c1ccc(O)cc1`, the Potency is 18.6 µM (active).
The same measure, in the same setting: then `N#C/C(=C\c1ccc(O)c(O)c1)C(=O)NCc1ccccc1`, with 9.2 µM (active) and 16.6 µM (active).
For the compound `COc1ccc(CNc2nc(N(CCO)CCO)nc3c2ncn3C(C)C)cc1`, the Potency was 5.8 µM (active).
`COc1ccc(NS(=O)(=O)c2ccc(N)cc2)nn1`: the “viability, % of control” value is 89.4%.
Take `Cc1[nH]c(/C=C2\C(=O)Nc3ccc(F)cc32)c(C)c1C(=O)NCCN1CCCC1`: the Potency is 73.1 nM (active) and 32.3 nM (active).
Still for that read-out and setting: then `COC(=O)[C@H]1[C@@H](O)[C@@]2(O)c3c(OC)cc(O[C@@H]4O[C@@H]([C@@H](O)CO)CO[C@H]4OC)cc3O[C@@]2(c2ccc(OC)cc2)[C@@H]1c1ccccc1`, with 1.66 µM (active); and `COC(=O)c1ccc([C@H]2c3[nH]c4ccccc4c3C[C@H](C(=O)OC)N2C(=O)CCl)cc1`, with 0.525 µM (active).
Still for that read-out and setting: the same measure for `C[C@H]1CNC(=O)c2cnn3ccc(nc23)N[C@H](C)c2cc(F)ccc2O1`: 0.934 µM (active); for `O=C(Nc1ncc(SCCN2CCCC2)s1)[C@]1(c2ccc(S(=O)(=O)C3CC3)cc2)C[C@H]1C1CCCCC1`: 8.33 µM (active).
Turning to `CC(=O)Nc1cccc(O)c1`, the “viability, % of control” value is 90.6%.
With `CC(=O)N1c2ccc(-c3ccc(C(=O)O)cc3)cc2[C@H](Nc2ccc(Cl)cc2)C[C@@H]1C`, the Potency is 0.059 µM (active).
In the case of `COC1CCN(C(=O)c2cc(Cc3n[nH]c(=O)c4ccccc34)ccc2F)CC1`, the Potency was 14.8 µM (active).
As to `CC[C@H](CC[C@@H](C)[C@H]1CC[C@H]2[C@@H]3CC=C4C[C@@H](O)CC[C@]4(C)[C@H]3CC[C@]12C)C(C)C`, the “viability, % of control” value is 76.6%.
`Oc1ccc(/C=C/c2cc(O)cc(O)c2)cc1`: the Potency is 18.6 µM (active).
Turning to `C[C@]12CCC3=C4CCC(=O)C=C4CC[C@H]3[C@@H]1CC[C@@]2(O)CC#N`, the “viability, % of control” value was 87.3%.
`C=CC[C@@H]1/C=C(\C)C[C@H](C)C[C@H](OC)[C@H]2O[C@@](O)(C(=O)C(=O)N3CCCC[C@H]3C(=O)O[C@H](/C(C)=C/[C@@H]3CC[C@@H](O)[C@H](OC)C3)[C@H](C)[C@@H](O)CC1=O)[C@H](C)C[C@@H]2OC`: the Potency was 14.8 µM (active).
Turning to `CC(C)(C)c1nnc(NS(=O)(=O)c2ccc(N)cc2)s1`, the “viability, % of control” value was 76.8%.
For `COC(=O)/C=C/C(=O)OC`, the “viability, % of control” value is 106%.
As to `COC(=O)C1=C(C)NC(C)=C(C(=O)OCC(C)C)C1c1ccccc1[N+](=O)[O-]` (stereo not given), the Potency was 10.6 µM (active).
For the compound `CN(C)/C(N)=N/C(=N)N`, the Potency entry was “inactive”.
Turning to `C=CC(=O)N1CCC(Oc2cc3c(Nc4ccc(Cl)c(Cl)c4F)ncnc3cc2OC)CC1`, the Potency was 4.68 µM (active).
On the same count and under the same terms, the same measure for `CNc1ncc2cc(-c3cc(NC(=O)NCCC(C)(C)C)c(F)cc3C)c(C)nc2n1`: 0.164 µM (active).
The same measure, in the same setting: the same measure for `COC(=O)C1=C(C)NC(C)=C(C(=O)OC)C1c1ccccc1[N+](=O)[O-]`: 11.9 µM (active); for `N#Cc1cc2cc(CN3CCC(Nc4ncnc5sc(CC(F)(F)F)cc45)CC3)c(O)cc2n1Cc1cn[nH]c1`: 1.32 µM (active).
Same read-out and setting: then `OCCN1CCN(CC/C=C2/c3ccccc3Sc3ccc(C(F)(F)F)cc32)CC1`, with 21.1 µM (active); and `Cc1nc(NC(=O)N2CCCC2C(N)=O)sc1-c1ccnc(C(C)(C)C(F)(F)F)c1` (stereo not given), with 9.2 µM (active).
Consider `N#CN1CCC[C@@H](n2nc(-c3ccc(Oc4ccc(F)cc4F)cc3)c(C(N)=O)c2N)C1`, for which the Potency is 18.6 µM (active).
Same read-out and setting: then `COc1cc(OC)cc(N(CCNC(C)C)c2ccc3ncc(-c4cnn(C)c4)nc3c2)c1`, with 4.11 µM (active).
For `CCn1ccnc1CC1COc2ccccc2O1` (stereo not given), the “viability, % of control” value is 69.6%.
Turning to `CC1(C)OC2=C(C(=O)c3ccccc3C2=O)[C@H](NCc2ccccc2)[C@@H]1O`, the Potency was 2.63 µM (active).
With `O=c1[nH]sc2cc(Cl)ccc12`, the “viability, % of control” value was 5.53%.
For `C=C1C(=O)O[C@@H]2[C@H]3C(C)=CC[C@@]34O[C@@]4(C)CC[C@@H]12`, the Potency is 1.48 µM (active).
Turning to `Cc1ccc(NS(=O)(=O)c2cccc(C#N)c2)c2[nH]cc(C#N)c12`, the Potency is 0.235 µM (active).
Take `N#Cc1ccc(-c2c(-c3ncn[nH]3)sc(N3CCOCC3)c2C#N)c(F)c1`: the Potency is 2.06 µM (active) and 5.9 µM (active).
On the same count and under the same terms, the same measure for `Cn1nccc1Nc1nccc(-c2cc3c(s2)C(C)(C)N(CCN2CCOCC2)C3=O)n1`: 3.72 µM (active); for `CCN(CC)CCNC(=O)c1c(C)[nH]c(/C=C2/C(=O)Nc3ccc(-c4csc(-c5ccccc5)n4)cc32)c1C`: 1.32 µM (active).
Same read-out and setting: the same measure for `CN[C@@H]1C[C@H]2O[C@@](C)([C@@H]1OC)n1c3ccccc3c3c4c(c5c6ccccc6n2c5c31)C(=O)N[C@H]4O`: 0.0237 µM (active).
Consider `CNC(=O)Cn1cc(-c2ccc3c(c2)C(F)CC32NC(=O)N(CC(=O)N(Cc3ccc(F)cc3)C(C)C(F)(F)F)C2=O)cn1` (stereo not given), for which the Potency is 0.166 µM (active).
Regarding `Cc1cc(I)ccc1Nc1c(C(=O)NOCC2CC2)cc(F)c(F)c1F`, the Potency was 2.59 µM (active).
Regarding `CCCS(=O)(=O)c1nc(NC2CC2)cc(-c2ccc3c(ccn3C3CC(C)(C)NC(C)(C)C3)c2)n1`, the Potency was 1.11 µM (active).
